TSHR antagonist: blocks TSH signaling through the human TSH receptor; P16473; TSHR-expressing cells, TSH-stimulated cAMP HTRF, 2 h; active compounds read low; activity change, negative = inhibition, % at 11.5 µM; 330,000 tested, 0.2% active;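 active = activity change below a set negative limit, meaning inhibition stronger than a set level, cut at about -70% in these data; inconclusive = activity change between two set negative limits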
Target sequence (P16473 whole entry, looked up): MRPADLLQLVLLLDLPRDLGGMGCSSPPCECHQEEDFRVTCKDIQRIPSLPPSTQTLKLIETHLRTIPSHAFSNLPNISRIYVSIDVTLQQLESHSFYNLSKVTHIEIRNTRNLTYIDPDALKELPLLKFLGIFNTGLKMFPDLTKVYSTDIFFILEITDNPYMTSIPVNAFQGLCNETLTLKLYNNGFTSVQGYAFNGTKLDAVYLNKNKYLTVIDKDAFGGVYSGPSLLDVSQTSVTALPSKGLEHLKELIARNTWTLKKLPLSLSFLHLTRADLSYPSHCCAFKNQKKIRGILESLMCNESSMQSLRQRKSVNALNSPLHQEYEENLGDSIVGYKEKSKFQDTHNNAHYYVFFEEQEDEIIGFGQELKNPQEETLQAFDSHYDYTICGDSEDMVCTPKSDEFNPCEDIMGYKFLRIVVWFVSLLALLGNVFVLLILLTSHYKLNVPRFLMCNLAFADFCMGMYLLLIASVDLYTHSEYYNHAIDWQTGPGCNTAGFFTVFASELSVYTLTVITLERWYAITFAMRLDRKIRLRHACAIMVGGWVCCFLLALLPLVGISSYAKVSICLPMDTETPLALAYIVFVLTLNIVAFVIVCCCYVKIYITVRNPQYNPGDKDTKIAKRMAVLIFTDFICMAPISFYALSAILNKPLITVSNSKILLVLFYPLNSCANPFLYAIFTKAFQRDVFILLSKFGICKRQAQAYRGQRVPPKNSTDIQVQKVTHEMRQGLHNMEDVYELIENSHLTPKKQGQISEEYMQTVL
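TSHR-expressing cells, 200/well, pre-treated with compound, then stimulated with EC80 TSH (4nM final) for 2 hours at 37 deg C. cAMP measured by competitive HTRF: anti-cAMP cryptate antibody in lysis buffer plus cAMP-d2, read after 30 minutes at room temperature.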
RORg inh: inhibitors of mouse ROR gamma transcriptional activity; 310,000 tested, 5.4% active; AID 2551; P51450; Drosophila S2 Gal4-RORgamma UAS-luciferase reporter, 20 h; Potency, µM (series often up to 53.6 µM), inactives show top-dose activity change, negative = inhibition, most hits filed as inhibitors; also: potency is read from the fitted curve at half-maximal effect; nearly all actives have a fitted effect of over 60% in size
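Read-out: Photinus luciferase luminescence; inhibitors lower reporter signal. Insect Schneider cells with Gal4-ROR gamma fusion under metallothionein promoter, UAS reporter; 700 uM final copper sulfate induction, 20 hr, ambient temperature.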
ELG1 DNA repair: blocks ELG1-dependent DNA repair in HEK293T cells. HEK293T ELG1-luciferase reporter, luminescence, 16 h; DNA damage induced by 5-fluorouridine. Potency, µM (titrated, usually from 46.1 µM), for the others: top-dose activity change, negative = inhibition, usual class: inhibitors. 330,000 tested, 2.3% active. AID 504467; also: potency is read from the fitted curve at half-maximal effect; nearly all actives have a fitted effect of over 55% in size
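DMSO vehicle served as the neutral condition. Each well held 2,000 cells given 5-fluorouridine plus compound; after 16 hr at 37 °C/5% CO2, ONE-Glo was added and luciferase measured 30 min later.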
Coupling enz: inhibits coupling enzyme system, counter-screen for aldolase hits; coupling enzyme system counterscreen, AmpLite Red fluorescence; 290,000 tested, 0.67% active; AID 2472; activity change, negative = inhibition, % at 58.2 µM, hits read low; in the data active = activity change below about -30%
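Activity here indicates interference with the coupling reaction, not aldolase inhibition. Compounds at 57.5 uM final met coupling enzymes for 10 min at RT; substrate and AmpLite Red detection followed, with a 525/598 nm fluorescence read after 20 min.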
VP16 counter: inhibits Gal4-VP16 luciferase reporter, ROR gamma counter-screen | Potency, µM (top dose mostly 53.6 µM), inactives show at the highest dose activity, negative = inhibition, actives largely listed as inhibitors | AID 2546 | Drosophila S2 Gal4-VP16 UAS-luciferase, luminescence, 20 h | 310,000 tested, 3.5% active;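 also: Gal4-VP16 expression switched on by copper sulfate through the metallothionein promoter; potency is read from the fitted curve at half-maximal effect; nearly all actives have a fitted effect of over 50% in size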
* hit, by the source's call; ? = inconclusive; nt = not tested or not shown; [ ] = remark or other dose. This is a sample that favours compounds with a hit; in the whole collection about 8% have one here. Unless noted, calls follow the shape of the dose curve; as a rule, active = well fitted curve in the direction sought with a large enough effect; inconclusive = small, poorly fitted or top-dose-only effect, or another doubt; inactive = no such curve, though single readings can be large; an effect the other way counts as inactive or inconclusive. % is scaled to controls: 0 for no effect and ±100 for the full control effect.

SMILES	TSHR antagonist	RORg inh	ELG1 DNA repair	Coupling enz	VP16 counter
CC(=O)N1CCc2cc(S(=O)(=O)N3CCc4ccccc43)ccc21	-18	?	0%	-2	13µM*
CCCN(CCC)S(=O)(=O)c1ccc(C(=O)Nc2nnc(CSC)o2)cc1	-5	0.89µM*	?	10	1.3µM*
CC(C)Cc1cc(CN2CCCC(CO)(Cc3cccc(Cl)c3)C2)[nH]n1 (stereo unspecified)	-4	-32%	-4%	4	5%
COC(=O)CC(=O)CSc1nc2c(cc1C#N)CCC2	20	?	?	2	18µM*
COCCCNc1nc2c(c(=O)n(C)c(=O)n2C)n1Cc1cccc(OC)c1	4	?	15µM*	-1	?
CN(C)CCCNCC(=O)c1c(-c2ccccc2)n(C)c2ccccc12	23	-4%	0%	-4	-8%
CCOC(=O)c1c(C)[nH]c(C(=O)N/N=C/c2cccc(OC)c2)c1C	-19	?	?	3	1%
CC(=O)OC[C@H]1O[C@@](COC(C)=O)(O[C@H]2O[C@H](COC(C)=O)[C@@H](OC(C)=O)[C@H](OC(C)=O)[C@H]2OC(C)=O)[C@@H](OC(C)=O)[C@@H]1OC(C)=O	nt	-1%	nt	nt	3%
CC1=C(C)CC(C(=O)NC2CCN(C(C)C)CC2)C(C(=O)O)C1 (stereo unspecified)	37	-21%	?	nt	-3%
CN(C(=O)Cc1c(C(=O)O)n(C)c2ccccc12)c1cccc(C(F)(F)F)c1	0	5%	9%	7	2%
CCN(CC)CC(=O)Nc1sc(C)cc1C(=O)c1ccc(C)cc1	-10	3.2µM*	-18%	1	6.3µM*
CN(C)c1ccc(/C=N/n2c(C3CCCCC3)n[nH]c2=S)cc1	-1	2.5µM*	-3%	1	6.3µM*
CCCCc1cc2c(cn1)=C(OC(=O)c1cccs1)C(C)(OC(=O)CC)C(=O)C=2 (stereo unspecified)	nt	nt	nt	-6	nt
CCOc1ccc(Br)cc1C(=O)N/N=C/c1ccccn1	-4	11µM*	12µM*	2	2%
C=CCn1c(-c2cccn(Cc3ccc(Cl)cc3)c2=O)n[nH]c1=S	3	6.3µM*	-2%	-1	?
COC(=O)c1[nH]c2ccccc2c1NC(=O)CN1CCN(C/C=C/c2ccccc2)CC1	-8	0%	8.2µM*	0	-1%
Cc1ccc(C(=O)CSc2nccn2-c2ccccc2)cc1	-10	10µM*	?	0	?
CCCn1nnc(NC(=S)NC(=O)c2ccccc2OC)n1	-1	nt	18%	nt	nt
Cc1cc2c(c(=O)o1)[C@H](O)[C@H]1O[C@@H]1C2=O	nt	?	nt	1	?
CC(/C=N/n1c(-c2ccc(Cl)cc2)n[nH]c1=S)=C\c1ccco1	-31	3.2µM*	0%	0	4µM*
O=C1OC2(c3cc(Br)c(O)c(Br)c3Oc3c2cc(Br)c(O)c3Br)c2c(Cl)c(Cl)c(Cl)c(Cl)c21	nt	-31%	nt	nt	-23%
Cc1ccc(-c2nn(-c3ccccc3)cc2/C=N/n2c(-c3ccncc3)n[nH]c2=S)cc1	-23	-9%	?	-1	-4%
Nc1nnc(CSCc2ccc(Cl)cc2Cl)s1	-17	-45%	?	4	3%
CC[C@H](C)[C@H](NC(=O)[C@H](Cc1ccc(O)cc1)NC(=O)[C@H](Cc1cnc[nH]1)NC(=O)[C@H](CCCNC(=N)N)NC(=O)[C@H](CC(C)C)NC(=O)[C@H](C)NC(=O)[C@H](CO)NC(=O)[C@H](Cc1ccc(O)cc1)NC(=O)[C@H](Cc1ccc(O)cc1)NC(=O)[C@H](CCCNC(=N)N)NC(=O)[C@H](C)NC(=O)[C@H](CC(C)C)NC(=O)[C@H](CC(=O)O)NC(=O)[C@H](CCC(=O)O)NC(=O)[C@H](C)NC(=O)[C@@H]1CCCN1C(=O)[C@H](C)NC(=O)[C@H](CC(=O)O)NC(=O)[C@H](CCC(=O)O)NC(=O)CNC(=O)[C@@H]1CCCN1C(=O)[C@H](CC(N)=O)NC(=O)[C@H](CC(=O)O)NC(=O)[C@@H]1CCCN1C(=O)[C@H](CCCCN)NC(=O)[C@H](CO)NC(=O)[C@@H]1CCCN1C(=O)[C@@H](N)Cc1ccc(O)cc1)C(=O)N[C@@H](CC(N)=O)C(=O)N[C@@H](CC(C)C)C(=O)N[C@@H](CC(C)C)C(=O)N[C@H](C(=O)N[C@@H](CCCNC(=N)N)C(=O)N1CCC[C@H]1C(=O)N[C@@H](CCCNC(=N)N)C(=O)N[C@@H](Cc1ccc(O)cc1)C(N)=O)[C@@H](C)O	nt	7%	nt	2	-4%
Cc1[nH]c(C)c(S(=O)(=O)N2CCCCC2C)c1C(=O)N1CCCC1 (stereo unspecified)	30	-14%	18%	nt	-5%
SMILES	TSHR antagonist	RORg inh	ELG1 DNA repair	Coupling enz	VP16 counter
COc1ccccc1-c1cn(-c2ccccc2)c(=S)[nH]1	24	2.8µM*	?	-4	5.6µM*
O=C(NC1CCCC1)C(c1cccnc1)N(C(=O)c1csnn1)c1ccccc1 (stereo unspecified)	9	-21%	8%	3	-5%
CN(C(=O)COC(=O)c1ccc2ccccc2n1)C1CCCCC1	5	nt	14%	nt	nt
Cc1nn(C)c(C(=O)NN)c1Cl	10	11µM*	5%	1	-5%
CCOc1ccc(/C=N/n2c(C3CCCCC3)n[nH]c2=S)cc1	-4	4µM*	-8%	1	?
Oc1ccc(/C=N/NC(=S)N/N=C/c2ccc(O)cc2)cc1	39	12%	28%	3	-2%

Compound activity (PubChem)
